Screens as filed in PubChem BioAssay.
IL1B secr inh = blocks inflammasome-driven IL-1 beta release; THP-1 LPS/ATP IL-1B secretion, AlphaLISA, 16 h; active compounds read low; 360,000 tested, 4.7% active; activity change, % at 57.5 µM; AID 743279; in the data active means activity change below about -50%; inconclusive means mostly about -30% to -49%; further: on the % scale 0 is the no-effect control and ±100 the full control effect
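Secreted IL-1B measured by AlphaLISA bead assay after 16 h compound exposure of THP-1 cells; compounds (final up to 57.5 uM) added 1 h before LPS (250 ng/mL) and ATP (1.25 mM) stimulation; lower signal means less secretion.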
S2 tox = cell viability loss in ATXN counter-screen | AID 651635 | 400,000 tested, 0.49% active | S2 cells (HEK-293 line with an ATXN2-luciferase reporter) viability, CellTiter-Fluor protease fluorescence, 24 h | Potency, µM (highest dose often 56.7 µM), actives largely listed as cytotoxic; further: potency means the concentration at half of the fitted maximal effect; nearly all actives have a fitted effect of over 40% in size
USP2a block = inhibitors of human ubiquitin-specific protease USP2a; USP2 core, Ub-CHOP2 coupled fluorogenic reporter, 485/531; O75604; 330,000 tested, 0.01% active; Potency, µM (highest dose often 38.3 µM), for inactives: at the highest dose activity change, negative = inhibition, actives largely listed as inhibitors;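 further: potency means the concentration at half of the fitted maximal effect; plate controls were DMSO wells for no effect and full inhibition by NEM control for full effect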
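Deubiquitinase activity read as fluorescence (485/531 nm) after Ub-CHOP2 cleavage activates the enterokinase reporter on its substrate; USP2 core 10nM, Ub-CHOP2 and substrate 25nM each, 30min compound preincubation then 60min RT; data normalized to NEM, curves fitted.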
ATXN2 expr inh = reduces ATXN2 reporter expression in HEK-293 cells; HEK-293 ATXN2-luciferase reporter, luminescence, 24 h; Potency, µM (doses to about 57 µM), without a hit: top-dose activity change, negative = inhibition, hits mostly inhibitors; 360,000 tested, 0.72% active; AID 1745845; further: potency means the concentration at half of the fitted maximal effect; on the % scale 0 is the no-effect control and ±100 the full control effect; nearly all actives have a fitted effect of over 55% in size
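ATXN2-luciferase reporter cells (luciferase flanked by upstream and downstream ATXN2 gene portions) were treated 24 h at 37 °C with compounds at up to 57 uM. SteadyGlo luminescence gave expression; GF-AFC fluorescence gave viability.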
USP1-UAF1 inh = blocks the human USP1/UAF1 deubiquitinase complex; recombinant USP1/UAF1, Ub-Rhodamine cleavage fluorescence; Potency, µM (titrated, usually from 57.1 µM), for inactives: at the highest dose activity change, negative = inhibition, most hits filed as inhibitors; 390,000 tested, 0.23% active; AID 743255; further: potency means the concentration at half of the fitted maximal effect; on the % scale 0 is the no-effect control and ±100 the full control effect; nearly all actives have a fitted effect of over 60% in size
Target sequence (O94782 whole entry, looked up): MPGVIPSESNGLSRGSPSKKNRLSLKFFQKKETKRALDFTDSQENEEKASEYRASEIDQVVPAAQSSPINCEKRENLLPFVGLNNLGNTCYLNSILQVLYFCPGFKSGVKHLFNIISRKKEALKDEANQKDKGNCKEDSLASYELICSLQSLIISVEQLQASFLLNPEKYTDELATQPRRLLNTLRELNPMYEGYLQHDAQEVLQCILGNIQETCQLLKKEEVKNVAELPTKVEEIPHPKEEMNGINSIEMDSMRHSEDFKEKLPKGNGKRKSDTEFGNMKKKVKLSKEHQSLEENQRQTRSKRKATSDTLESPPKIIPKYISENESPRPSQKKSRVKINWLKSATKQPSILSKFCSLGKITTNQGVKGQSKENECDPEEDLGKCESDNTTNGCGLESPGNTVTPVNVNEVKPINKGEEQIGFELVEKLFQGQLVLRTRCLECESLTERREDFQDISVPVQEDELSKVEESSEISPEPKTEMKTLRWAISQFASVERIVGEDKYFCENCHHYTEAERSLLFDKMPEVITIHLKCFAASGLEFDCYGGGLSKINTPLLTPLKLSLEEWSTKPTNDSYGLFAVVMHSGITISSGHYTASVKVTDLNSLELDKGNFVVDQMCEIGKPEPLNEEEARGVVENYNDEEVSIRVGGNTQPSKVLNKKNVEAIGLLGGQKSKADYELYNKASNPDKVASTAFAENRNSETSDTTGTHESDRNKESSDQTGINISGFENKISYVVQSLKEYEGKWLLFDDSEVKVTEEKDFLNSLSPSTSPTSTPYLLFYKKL
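In this screen, compounds sit with the deubiquitinase complex (1nM) for 15 min at room temperature before Ub-Rho is added at 150nM final. Fluorescence rise is then followed for 6 reads every 60 seconds.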
The depositor's hits bear a star; ! = repeats disagree; [ ] = dose if it differs, or a comment. Hits are enriched below; roughly 4.8% of the tested compounds scored in any of these assays. Unless noted, the call rests on the fitted dose curve; in most records, active means well fitted curve in the direction sought with a large enough effect; inconclusive means small, poorly fitted or top-dose-only effect, or another doubt; inactive means no such curve, though single readings can be large; an effect the other way counts as inactive or inconclusive.

For Oc1ccc2c3c1O[C@H]1c4oc5ccccc5c4C[C@@]4(O)[C@@H](C2)N(CC2CC2)CC[C@]314 the results were IL1B secr inh -65*, S2 tox inactive, USP2a block -8%, ATXN2 expr inh 111% and USP1-UAF1 inh -29%.
For CC(=O)C1CCOC1=O (centres undefined) the results were S2 tox inactive and ATXN2 expr inh 4%.
`CCC(C)N1C(=O)/C(=C\c2ccc(N3CCCCCC3)cc2)C(=O)NC1=S` (centres undefined) gave IL1B secr inh -1, S2 tox inactive, USP2a block 0%, ATXN2 expr inh -1% and USP1-UAF1 inh -7%.
For CCN(CC)CCN1C(=O)CN=C(c2ccccc2F)c2cc(Cl)ccc21 the results were S2 tox inactive and ATXN2 expr inh -8%.
`Nc1ccccc1-[n+]1c(-c2ccccc2)cc(-c2ccccc2)cc1-c1ccccc1` gave IL1B secr inh -96*, S2 tox inactive, USP2a block 0%, ATXN2 expr inh 1% and USP1-UAF1 inh -18%.
COc1ccc(/C=N\N=C(N)N)cc1 was read as IL1B secr inh -10, S2 tox inconclusive, USP2a block -1%, ATXN2 expr inh -27% and USP1-UAF1 inh 1%.
CC(=O)OC1CC(OC2C(O)CC(OC3C(O)CC(OC4CCC5(C)C(CCC6C5CC(O)C5(C)C(C7=CC(=O)OC7)CCC65O)C4)OC3C)OC2C)OC(C)C1OC1OC(CO)C(O)C(O)C1O (centres undefined) was read as IL1B secr inh -66*, S2 tox inconclusive, ATXN2 expr inh 0.32µM* and USP1-UAF1 inh -9%.
Screening OC(c1cccc(Cl)c1)(c1cccc(Cl)c1)C1CN2CCC1CC2 (centres undefined) returned IL1B secr inh -73*, S2 tox inconclusive, USP2a block 0%, ATXN2 expr inh -2%[11.3 µM] and USP1-UAF1 inh inconclusive.
For COc1ccc(CCNCc2ccccc2)cc1 the results were IL1B secr inh -15, S2 tox inactive, USP2a block -1% and USP1-UAF1 inh -10%.
NC1=C(Br)C(=O)c2ccccc2C1=O was read as IL1B secr inh -8, S2 tox inconclusive, USP2a block 0%, ATXN2 expr inh inconclusive and USP1-UAF1 inh 8.9µM*.
Screening Clc1ccc(C(c2ccc(Cl)cc2)n2cc[n+](CC(OCc3ccc(Cl)cc3Cl)c3ccc(Cl)cc3Cl)c2)cc1 (centres undefined) returned IL1B secr inh -108*, S2 tox 18µM*, USP2a block inconclusive, ATXN2 expr inh 28µM*! and USP1-UAF1 inh -24%.
`COC1CC2C=C(C)C=CC=CC(=O)NC(c3ccccc3)CC=CCCC(O)CC(=O)C2=C1O` (centres undefined) gave IL1B secr inh -113*, S2 tox 14µM* and ATXN2 expr inh 2.8µM*.
For CC12CC[C@H]3[C@@H](CCC4(O)C[C@H](O)CCC34/C=N/NC(=O)c3ccccc3[N+](=O)[O-])C1(O)CCC2C1=CC(=O)OC1 (some centres undefined) the results were IL1B secr inh inconclusive, S2 tox inconclusive, USP2a block 0%, ATXN2 expr inh inconclusive and USP1-UAF1 inh -12%.
For C[C@@H]1O[C@@H](O[C@@H]2C=C3CC[C@@H]4[C@@H](CC[C@]5(C)[C@H](c6ccc(=O)oc6)CC[C@@]45O)[C@@]3(C)CC2)[C@H](O)[C@H](O)[C@H]1O the results were ATXN2 expr inh 0.019µM*.
`O=C(CN1CCN(C(=O)COc2cccc(F)c2)CC1)Nc1ccc(Cl)c(C(F)(F)F)c1` gave IL1B secr inh inconclusive, S2 tox inactive, USP2a block -6%, ATXN2 expr inh -26% and USP1-UAF1 inh -9%.
For CC1=CC(C)CC(C)OC(=O)CC(c2ccc(O)cc2)NC(=O)C(Cc2c(Br)[nH]c3ccccc23)N(C)C(=O)C(C)NC(=O)C(C)C1 (centres undefined) the results were IL1B secr inh -4, S2 tox 0.015µM*, ATXN2 expr inh inconclusive and USP1-UAF1 inh -20%.
CCn1c(C)cc(/C=C2\C(=O)NC(=O)N(c3ccccc3C)C2=O)c1C was read as IL1B secr inh 8, S2 tox inactive, USP2a block 0%, ATXN2 expr inh -4% and USP1-UAF1 inh -7%.
COc1ccccc1NC(=O)CCn1cnc2onc(-c3ccc(F)cc3)c2c1=O was read as S2 tox inactive, ATXN2 expr inh -15% and USP1-UAF1 inh inconclusive.
`CCCCCCCCn1sccc1=O` gave IL1B secr inh -107*, USP2a block 0%, ATXN2 expr inh 25µM* and USP1-UAF1 inh -16%.
For NC(N)=N/N=C/c1ccc(N(c2ccccc2)c2ccccc2)cc1 the results were IL1B secr inh -55*, USP2a block inconclusive and USP1-UAF1 inh -27%.
Screening CCN1CCN(CC(c2ccccc2)c2ccccc2)CC1 returned IL1B secr inh -13, S2 tox inactive, USP2a block 2%, ATXN2 expr inh 5% and USP1-UAF1 inh -18%.
O=[N+]([O-])c1ccc(Cl)c([N+](=O)[O-])c1 was read as IL1B secr inh -110*, S2 tox 18µM*, USP2a block 0%, ATXN2 expr inh inconclusive and USP1-UAF1 inh -17%.
For O=C(Cc1ccccc1)OCCN1CCCCC1 the results were IL1B secr inh 14, S2 tox inactive, USP2a block 2%, ATXN2 expr inh 6% and USP1-UAF1 inh -17%.
For O=C1NC(=O)N(Cc2ccc(F)cc2)C(=O)/C1=C/c1cccs1 the results were IL1B secr inh -101*, S2 tox inactive, USP2a block -4%, ATXN2 expr inh -15% and USP1-UAF1 inh -6%.
`COc1ccc(N2C(=O)/C(=C/c3ccc(C)o3)C(=O)NC2=S)cc1` gave IL1B secr inh 18, S2 tox inactive, USP2a block 2%, ATXN2 expr inh 4% and USP1-UAF1 inh -19%.
For COC[C@H]1OC(=O)c2coc3c2[C@@]1(C)C1=C(C3=O)[C@@H]2CCC(=O)[C@@]2(C)C[C@H]1OC(C)=O the results were IL1B secr inh -101*, S2 tox inactive, ATXN2 expr inh -23% and USP1-UAF1 inh -3%.
For COc1ccc(CC2C(=O)NC(C)C(=O)N(C)C3C(=O)N(C)C(Cc4ccc(O)c(c4)Oc4ccc(cc4)C3O)C(=O)NC(C)C(=O)NC(C)C(=O)N2C)cc1 (centres undefined) the results were IL1B secr inh -101*, S2 tox inconclusive, ATXN2 expr inh 0.084µM* and USP1-UAF1 inh -19%.
For CC(C)=CCC/C(C)=C/CNC(=O)C[C@H]1C[C@H](C(=O)N(C(C)C)C(C)C)[C@@]2(C)c3[nH]c4ccc(Cl)cc4c3CCN2C1=O the results were IL1B secr inh 38, S2 tox inactive, USP2a block 2%, ATXN2 expr inh 3% and USP1-UAF1 inh inconclusive.
CC1COC2(c3ccccc3Cl)c3cc(Cl)ccc3NC(=O)CN12 (centres undefined) was read as S2 tox inactive and ATXN2 expr inh 4%.
C[C@]12CC[C@H]3C(CCC4(O)CC(O)CC[C@]34C=O)C1=CC[C@H]2c1ccc(=O)oc1 (some centres undefined) was read as IL1B secr inh inconclusive, S2 tox inconclusive, USP2a block 5% and USP1-UAF1 inh -22%.
